Compounds with a hit are over-represented: about 2.8% of the library has one in this group of screens.
HGIII-sPLA2 inh = human group III sPLA2 inhibitors, primary screen, biochemical, QFRET, BODIPY PC-A2 liposome substrate. AID 743126, 2013. hit rate 0.56% among 370,000. QFRET BODIPY PC-A2 liposome hydrolysis, fluorescence. Group 3 secretory phospholipase A2 (Homo sapiens), Q9NZ20. inhibition, % at 12.2 µM;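 active = inhibition above mean plus 3 SD of compounds lying within the high and low control bounds, cut at about 19% in these data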;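 note: 0% = median of test compound wells and 100% = no enzyme DMSO wells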
Target sequence (Q9NZ20 whole entry, looked up): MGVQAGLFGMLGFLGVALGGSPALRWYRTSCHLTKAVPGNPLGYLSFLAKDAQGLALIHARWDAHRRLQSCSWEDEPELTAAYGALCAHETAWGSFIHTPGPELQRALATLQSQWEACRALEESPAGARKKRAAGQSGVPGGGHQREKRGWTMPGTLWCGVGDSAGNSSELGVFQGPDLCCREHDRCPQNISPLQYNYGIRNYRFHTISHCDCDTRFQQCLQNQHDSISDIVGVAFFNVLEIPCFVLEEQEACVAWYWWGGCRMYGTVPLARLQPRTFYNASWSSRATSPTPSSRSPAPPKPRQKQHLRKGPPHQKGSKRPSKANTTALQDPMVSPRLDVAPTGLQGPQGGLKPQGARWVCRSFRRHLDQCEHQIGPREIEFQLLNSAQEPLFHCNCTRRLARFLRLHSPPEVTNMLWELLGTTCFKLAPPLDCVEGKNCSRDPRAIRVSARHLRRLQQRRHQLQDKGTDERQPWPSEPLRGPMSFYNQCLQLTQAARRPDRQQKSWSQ
MsrA act = bovine MsrA enzyme activators, primary screen, biochemical, absorbance, HTS | activation, % at 10.6 µM | hit rate 0.3% among 360,000 | purified bovine MsrA, absorbance read-out | Methionine sulfoxide reductase A (Bos taurus); in the data active = activation above about 7.5%;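 note: 0% = vehicle and 100% = reference activator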
rCAG binder = binders of r(CAG) RNA repeats, primary screen, biochemical, fluorescence | r(CAG) RNA repeat, TO-PRO-1 dye displacement fluorescence | inhibition, % at 3 µM | hit rate 1.3% among 370,000 | AID 651821, 2012;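 active = inhibition above the plate cutoff, the mean of all test compounds on that plate plus 3 SD, cut at about 35% in these data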;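 note: 0% = DMSO alone and 100% = 100 µM mitoxantrone as full dye displacement; higher means more dye released from RNA so lower well fluorescence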
MsrA inh = bovine MsrA enzyme inhibitors, primary screen, biochemical, absorbance, HTS; hit rate 0.75% among 360,000; inhibition, % at 15.5 µM; purified bovine MsrA, absorbance read-out; in the data active = inhibition above about 4.5%;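 note: 0% = vehicle wells with enzyme and 100% = reference inhibitor wells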
rCAG bind conf = small molecules binding CAG repeat RNA – biochemical, fluorescence, confirmation; shares compounds with rCAG binder; r(CAG) RNA repeat, TO-PRO-1 dye displacement fluorescence; inhibition, % at 3 µM; hit rate 70% among 4,300; AID 652065, 2013;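 active = inhibition above a per-plate cutoff, the mean inhibition of sample wells plus 3 SD, cut at about 35% in these data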;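 note: loss of TO-PRO-1 fluorescence as compound displaces dye from 1x1 AA loop RNA; 0% = DMSO only wells and 100% = 100 µM mitoxantrone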
dCAG dye counter = displacement of TO-PRO-1 from CAG DNA duplex, counter-screen for rCAG RNA repeat binder project, biochemical, fluorescence, TO-PRO-1 dye, d(CAG) DNA oligo; hit rate 94% among 4,300; inhibition, % at 3 µM; AID 652068, 2013; shares compounds with rCAG binder; d(CAG) DNA oligo TO-PRO-1 dye displacement;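 active = inhibition above its plate's cutoff, the mean test-well inhibition plus 3 SD, cut at about 4.8% in these data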;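 note: 0% = DNA dye mix with DMSO and 100% = 100 µM mitoxantrone; hits displace the dye from DNA and so lower well fluorescence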
DNA CAG DR = inhibitors of DNA CAG/GTC TO-PRO-1 complex, dose response, counter-screen for rCAG RNA repeat binder project, biochemical, fluorescence, TO-PRO-1 dye. IC50, µM. AID 686960, 2013. shares compounds with rCAG binder. DNA CAG/GTC duplex TO-PRO-1 dye displacement fluorescence. hit rate 20% among 250; in the data active = IC50 below about 10 µM
* marks the source's active call; other numbers are inactive results; / = no result shown.

SMILES | HGIII-sPLA2 inh | MsrA act | rCAG binder | MsrA inh | rCAG bind conf | dCAG dye counter | others
CCOC(=O)C1=C(C)N=c2s/c(=C\c3ccc(OCC(=O)O)cc3)c(=O)n2C1c1ccc(Cl)cc1 (stereo not drawn) | -31.9 | 0.4 | 55.0* | 1.3 | 73.3* | 35.5*
O=C(Nc1ccccn1)c1cccs1 | 3.1 | -8.7 | -2.8 | 1.2 | / | /
Cc1ccc(-c2csc(/C=C3/SC(C)C(=O)N3CC(=O)Nc3ccccc3F)n2)cc1 (stereo not drawn) | 6.2 | -5.9 | 15.5 | 1.4 | / | /
COc1ccc(/C=C(/NC(=O)c2ccccc2)C(=O)NCc2ccncc2)cc1 | 6.5 | -12.1 | -1.2 | 2.9 | / | /
COc1ccccc1NC(=O)Cc1cccs1 | -3.5 | -1.9 | -0.1 | 0.1 | / | /
C/C(=N\Nc1ccc(Cl)c(C(=O)O)c1)c1ccc(Br)s1 | -16.5 | -4.3 | 42.6* | 2.4 | 47.7* | 13.4*
CC(C)N1CCCC(C)(C(=O)Nc2nccc3ccccc23)C1 (stereo not drawn) | -1.3 | -1.5 | 0.7 | 0.2 | / | /
O=C(Cc1ccc(Cl)cc1)N1CCN(c2ccc(F)cc2)CC1 | 1.2 | -3.7 | -0.6 | -0.6 | / | /
COc1cccc(C2Nc3ccccc3NC3=C2C(=O)CC(C)(C)C3)c1OC (stereo not drawn) | 0.5 | -4.6 | -3.0 | 3.7 | / | /
C(=N\Nc1nc2ccccc2[nH]1)/c1cccs1 | 4.0 | -0.5 | 4.7 | 1.1 | / | /
CCc1oc2ccccc2c1C(=O)c1cc(Br)c(O)c(Br)c1 | -6.2 | -4.1 | 57.3* | 2.2 | 62.7* | 16.9*
CC(=O)OC(C)C1C2=C(C(=O)CC1(C)O)C(=O)c1c(ccc(-c3ccc4c(c3O)C(=O)C3=C(C4=O)C(C(C)OC(C)=O)C(C)(O)CC3=O)c1O)C2=O (stereo not drawn) | 4.8 | -1.1 | 58.5* | 0.5 | 67.4* | 33.6* | DNA CAG DR=8*
CCCN1C(=O)c2ccc(C(=O)Nc3ccccc3C(=O)O)cc2C1=O | -7.9 | -1.8 | 53.5* | 2.5 | 36.0* | 7.0*
Cc1ccc(N=Nc2c(O)[nH]c(=O)[nH]c2=O)cc1S(=O)(=O)Nc1ccc(Br)cc1 | -2.1 | -2.2 | 36.2* | 1.8 | 31.8 | 10.6*
COc1ccc(NS(=O)(=O)c2ccc(O)c(NC(=O)c3ccc(S(=O)(=O)N4CCCCCC4)cc3)c2)cc1 | -56.5 | -5.3 | 67.8* | 0.3 | 77.6* | 39.1*
O=C(NCC1CCCO1)c1sc(=S)n2c1[nH]c(=O)c1ccc(C(=O)N3CCCCC3)cc12 (stereo not drawn) | -10.5 | -8.3 | 81.3* | 1.3 | 84.1* | 39.5*
O=C(O)CCCn1c(O)c(C=C2N=c3ccccc3=N2)sc1=S | -11.6 | -1.9 | 45.0* | 0.7 | 28.9 | 6.7*
CCOc1ccc(Nc2nc(Cc3nnc(SCC(=O)O)o3)cs2)cc1 | -13.8 | -8.0 | 45.6* | 1.3 | 28.5 | 9.0*
Cc1ccc(OCC(=O)Nc2nnc(S(=O)(=O)N3CCCCCC3)s2)cc1 | -6.5 | 0.0 | 18.1 | 0.4 | / | /
Cc1ccc(S(=O)(=O)NN2C(=O)/C(=C/c3ccccn3)SC2=S)cc1 | -5.5 | 6.1 | 44.6* | 1.2 | 35.2* | 8.5*
C#CCNC(=O)C[C@H]1C[C@@]2(C(=O)OC)C(=C[C@H](C(C)(C)C)O[C@@H]2C)N(Cc2ccc3c(c2)OCO3)C1=O | 17.0 | / | 0.7 | 0.6 | / | /
CSc1cccc(NC(=O)COc2ccccc2)c1 | 1.5 | -11.9 | -4.5 | 0.1 | / | /
Cc1cc(NS(=O)(=O)c2ccc(NC(=O)COc3ccc(Br)cc3)cc2)nc(C)n1 | -30.8 | -5.3 | 35.5* | 0.8 | 35.5* | 10.3*
CC(C)=CCC[C@H](C)CC1Cc2[nH]c(=S)[nH]c(=O)c2C(c2ccc(Cl)cc2)O1 (stereo partly drawn) | 13.5 | -10.7 | 35.3* | 1.1 | 42.3* | 15.8*
Cc1ccc(S(=O)(=O)N(C)C)cc1NC(=O)COC(=O)CNC(=O)c1cccs1 | 0.3 | -8.1 | 4.9 | -0.3 | / | /
Cc1ccc(NC2SC(=O)N(Cc3cccc(C(=O)O)c3)C2=O)cc1 (stereo not drawn) | -17.2 | -9.3 | 6.2 | 2.7 | / | /
COc1ccc(C2=CC3=C(Br)C(=O)C(C)(OC(=O)c4cccs4)C(=O)C3=CO2)cc1 (stereo not drawn) | -16.7 | -0.7 | 48.8* | 0.3 | 44.5* | 20.7*
